Measured values reported in PubChem BioAssay.
Inconclusive results are not listed. Calls of active or inactive are those of the source.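 How the source made its calls, unless noted: active means percent response above 42, roughly 3 SD of non-fluorescent test compounds; inactive means the rest.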

How the values were obtained:
[1] = yeast TOR pathway RPL19A-GFP modulators, primary screen, cell-based, S. cerevisiae, multiplex flow cytometry (AID 1862; in the data active means percent of DMSO control GFP below about 86%;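 further: lower values mimic rapamycin by blocking the RPL19A rise seen in DMSO cells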); conditions: S. cerevisiae RPL19A-GFP strain, flow cytometry fluorescence, 3 h; at 10 µM; stronger effect = lower value
[2] = modulators of MEP2-GFP levels in yeast, primary screen, S. cerevisiae, multiplex flow cytometry (AID 1867;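 active means GFP response, as percent of the DMSO control, above the screen-wide mean plus 3 SD, about 139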;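 further: median GFP channel fluorescence of barcode-gated MEP2-GFP cells measured by flow cytometry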); conditions: S. cerevisiae MEP2-GFP strain, 3 h, at 10 µM, stronger effect = higher value, 100% means same as DMSO wells
[3] = modulators of CIT2-GFP expression in yeast, primary screen, S. cerevisiae, GFP fusion, multiplex flow cytometry (AID 1870;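 active means percent response above a set limit, the screen-wide mean plus 3 SD, cut at about 130% in these data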;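 further: barcoded CIT2-GFP strain pooled with four other GFP strains with rapamycin as positive control; median GFP fluorescence per well over plate mean of DMSO wells so 100% = DMSO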); conditions: 3 h, at 10 µM, stronger effect = higher value
[4] = modulators of LAP4-GFP expression in yeast, primary screen, S. cerevisiae, multiplex flow cytometry (AID 1873;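 active means GFP signal, as percent of the solvent control, above the screen mean plus 3 SD, about 149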); conditions: 3 h, at 10 µM, stronger effect = higher value
[5] = modulators of AGP1-GFP expression in yeast TOR pathway, primary screen, cell-based, multiplex flow cytometry, S. cerevisiae (AID 1887;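 active means GFP signal above the screen-wide mean plus 3 SD, that is over about 124.5% of the solvent control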;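 further: AGP1-GFP fusion strain of S. cerevisiae within a five-strain barcoded multiplex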); conditions: 3 h, at 10 µM, stronger effect = higher value
[6] = inhibitors of CD8+ T cell-vesicle binding, pilot screen, LFA-1/ICAM-1 modulator project, MLPCN validation set, flow cytometry (AID 2523;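 active means response below a set limit, under 55% cells CD8-positive and vesicle-bound, and CD8 cells' 90th-percentile brightness under 279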;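 on vesicle binding response: mean PE anti-B7-1 fluorescence of CD8+ cells relative to row control; 100% = QL9-loaded vesicles with DMSO vehicle in the same plate row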); conditions: 2C mouse CD8+ T cells, at 7 µM, stronger effect = lower value; double positive events: measured here: CD8+/vesicle+ event percentage
[7] = molecular target: Integrin beta-1 (Homo sapiens) + Integrin alpha-4 (Homo sapiens) (UniProt P13612+P05556); experiment: inhibition of HUTS-21 binding to VLA-4, pilot screen, VLA-4 allosteric modulator project, U937 cells, HUTS-21 mAb, flow cytometry, validation set (AID 2674;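 active means inhibition above 50%, about 3 SD of the validation set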;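 further: antibody binding induced by the VLA-4 ligand LDV present at three times its Kd; 0% = LDV ligand with antibody and no compound and 100% = antibody without LDV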); conditions: HUTS-21 LIBS mAb binding, at 6.7 µM, stronger effect = higher value, binding induced by LDV ligand
Sequence of Integrin beta-1 (Homo sapiens) + Integrin alpha-4 (Homo sapiens) (P05556 whole entry, looked up): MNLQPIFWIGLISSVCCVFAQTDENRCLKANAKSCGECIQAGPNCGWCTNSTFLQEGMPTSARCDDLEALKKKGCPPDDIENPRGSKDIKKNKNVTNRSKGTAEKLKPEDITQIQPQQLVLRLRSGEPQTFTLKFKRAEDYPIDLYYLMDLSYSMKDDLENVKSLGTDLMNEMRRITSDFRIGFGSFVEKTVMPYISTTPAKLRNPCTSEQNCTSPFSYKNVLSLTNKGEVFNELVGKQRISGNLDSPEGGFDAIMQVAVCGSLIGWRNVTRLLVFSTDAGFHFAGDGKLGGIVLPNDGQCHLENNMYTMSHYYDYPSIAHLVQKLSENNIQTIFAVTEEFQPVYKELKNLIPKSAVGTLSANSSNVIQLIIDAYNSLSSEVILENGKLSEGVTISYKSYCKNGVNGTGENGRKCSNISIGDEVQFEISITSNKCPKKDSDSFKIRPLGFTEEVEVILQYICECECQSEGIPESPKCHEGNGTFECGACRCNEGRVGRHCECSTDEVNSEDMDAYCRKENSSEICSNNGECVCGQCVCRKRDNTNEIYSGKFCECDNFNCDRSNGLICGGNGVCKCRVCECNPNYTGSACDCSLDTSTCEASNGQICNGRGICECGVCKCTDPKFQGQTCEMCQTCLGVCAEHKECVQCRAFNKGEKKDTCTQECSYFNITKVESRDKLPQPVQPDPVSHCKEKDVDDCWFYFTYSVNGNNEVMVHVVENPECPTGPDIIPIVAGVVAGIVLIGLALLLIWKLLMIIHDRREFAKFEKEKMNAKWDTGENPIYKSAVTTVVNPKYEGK
Sequence of Integrin beta-1 (Homo sapiens) + Integrin alpha-4 (Homo sapiens) (P13612 whole entry, looked up): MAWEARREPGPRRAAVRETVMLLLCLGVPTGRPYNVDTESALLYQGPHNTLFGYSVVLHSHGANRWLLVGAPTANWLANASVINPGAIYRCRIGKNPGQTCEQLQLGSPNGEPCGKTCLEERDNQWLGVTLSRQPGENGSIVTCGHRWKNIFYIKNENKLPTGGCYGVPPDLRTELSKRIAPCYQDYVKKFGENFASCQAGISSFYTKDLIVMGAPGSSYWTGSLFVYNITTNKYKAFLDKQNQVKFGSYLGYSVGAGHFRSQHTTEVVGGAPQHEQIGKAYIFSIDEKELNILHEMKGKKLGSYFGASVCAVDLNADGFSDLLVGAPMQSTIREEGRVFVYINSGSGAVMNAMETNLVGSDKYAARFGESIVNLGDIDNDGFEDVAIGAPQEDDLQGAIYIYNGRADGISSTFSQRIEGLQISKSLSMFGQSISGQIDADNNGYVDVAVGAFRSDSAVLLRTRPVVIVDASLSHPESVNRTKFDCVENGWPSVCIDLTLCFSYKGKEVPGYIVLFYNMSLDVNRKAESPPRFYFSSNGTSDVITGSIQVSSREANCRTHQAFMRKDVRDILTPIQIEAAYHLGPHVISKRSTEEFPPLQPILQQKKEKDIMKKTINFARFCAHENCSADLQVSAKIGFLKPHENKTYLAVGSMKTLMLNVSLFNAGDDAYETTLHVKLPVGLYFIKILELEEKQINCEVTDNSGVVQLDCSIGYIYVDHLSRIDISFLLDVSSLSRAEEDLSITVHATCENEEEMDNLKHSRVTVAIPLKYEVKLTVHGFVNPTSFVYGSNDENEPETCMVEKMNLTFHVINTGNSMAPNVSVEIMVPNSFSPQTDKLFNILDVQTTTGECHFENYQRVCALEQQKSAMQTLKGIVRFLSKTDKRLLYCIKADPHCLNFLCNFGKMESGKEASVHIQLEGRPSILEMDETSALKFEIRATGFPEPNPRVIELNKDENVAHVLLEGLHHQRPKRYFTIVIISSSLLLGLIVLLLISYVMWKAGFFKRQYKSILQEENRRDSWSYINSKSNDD

[8] = superoxide lowering in aged yeast cells, pilot screen, validation compound set (AID 2706;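 active means superoxide response below 65% of plate, a cut near 3 SD across the whole screen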;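 further: yeast exposed to compound for one week at 30 degrees C before staining; 100% = mean of all compound wells on the same plate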); conditions: S. cerevisiae aging, superoxide DHE fluorescence; at 10 µM; stronger effect = lower value
[9] = molecular target: Beta-adrenergic receptor kinase 1 (Homo sapiens) (UniProt P25098); experiment: GRK2 binders displacing RNA aptamer, biochemical, validation, human GRK2, bead flow cytometry (AID 488806;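 active means aptamer binding inhibition above 30%, about 3 SD of noise from non-fluorescent compounds; inactive means inhibition at or below 30%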); conditions: bead-bound GRK2, FAM-aptamer displacement, at 10 µM, stronger effect = higher value
Sequence of Beta-adrenergic receptor kinase 1 (Homo sapiens) (P25098 whole entry, looked up): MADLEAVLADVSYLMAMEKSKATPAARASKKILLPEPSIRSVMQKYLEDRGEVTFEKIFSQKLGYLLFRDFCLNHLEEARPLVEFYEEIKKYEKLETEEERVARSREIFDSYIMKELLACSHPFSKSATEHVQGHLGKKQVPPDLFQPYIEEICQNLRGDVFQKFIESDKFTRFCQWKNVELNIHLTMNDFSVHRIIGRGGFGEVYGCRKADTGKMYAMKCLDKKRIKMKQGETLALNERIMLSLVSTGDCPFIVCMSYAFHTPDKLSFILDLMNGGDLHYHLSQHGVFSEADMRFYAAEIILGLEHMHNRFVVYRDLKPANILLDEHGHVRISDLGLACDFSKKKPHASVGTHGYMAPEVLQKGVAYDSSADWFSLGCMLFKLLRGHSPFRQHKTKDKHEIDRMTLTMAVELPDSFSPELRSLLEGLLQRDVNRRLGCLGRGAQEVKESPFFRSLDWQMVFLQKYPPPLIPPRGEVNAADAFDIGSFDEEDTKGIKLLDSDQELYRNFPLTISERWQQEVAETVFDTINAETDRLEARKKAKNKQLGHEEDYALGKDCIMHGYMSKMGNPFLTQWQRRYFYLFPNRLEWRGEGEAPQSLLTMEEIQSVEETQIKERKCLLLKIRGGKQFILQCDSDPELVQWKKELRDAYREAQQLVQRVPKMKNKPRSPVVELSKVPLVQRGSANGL

[10] = molecular target: Beta-2 adrenergic receptor (Homo sapiens) (UniProt P07550); experiment: beta2AR agonists driving receptor internalization, pilot screen, cell-based, FAP fluorogen, flow cytometry, validation set (AID 504459); conditions: Am2.2-beta2AR cells, FAP surface receptor flow cytometry; at 10 µM; stronger effect = higher value;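 further: agonist-driven loss of surface beta2AR via internalization measured by FAP dye flow cytometry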
Sequence of Beta-2 adrenergic receptor (Homo sapiens) (P07550 whole entry, looked up): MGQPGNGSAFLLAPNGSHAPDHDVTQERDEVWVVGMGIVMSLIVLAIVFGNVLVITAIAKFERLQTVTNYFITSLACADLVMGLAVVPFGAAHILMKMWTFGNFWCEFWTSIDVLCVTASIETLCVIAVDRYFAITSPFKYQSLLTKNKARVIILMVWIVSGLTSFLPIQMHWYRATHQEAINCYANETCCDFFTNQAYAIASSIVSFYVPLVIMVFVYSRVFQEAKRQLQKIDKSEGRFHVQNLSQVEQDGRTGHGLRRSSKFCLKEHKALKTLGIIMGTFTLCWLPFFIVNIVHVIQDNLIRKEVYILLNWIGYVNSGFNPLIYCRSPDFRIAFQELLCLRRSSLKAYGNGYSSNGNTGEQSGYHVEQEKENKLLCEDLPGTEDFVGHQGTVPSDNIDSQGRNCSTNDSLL

[11] = molecular target: AP-2 complex subunit beta (Homo sapiens) (UniProt P63010); experiment: inhibitors of arrestin peptide binding to AP2, pilot screen, biochemical, validation set, GST-AP2 beads, flow cytometry (AID 504541;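 active means inhibition above 54%, about 3 SD of non-fluorescent compounds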;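 further: AP2 carries R879A mutation and is captured from E. coli lysate; bead-bound FITC arrestin peptide fluorescence measuring arrestin peptide binding to AP2; 0% = DMSO wells and 100% = excess unlabeled arrestin peptide control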); conditions: FITC arrestin peptide, at 10 µM, stronger effect = higher value, AP2 beta2 appendage fragment, R879A mutant
Sequence of AP-2 complex subunit beta (Homo sapiens) (P63010 whole entry, looked up, the tested form may be a part, one chain of several): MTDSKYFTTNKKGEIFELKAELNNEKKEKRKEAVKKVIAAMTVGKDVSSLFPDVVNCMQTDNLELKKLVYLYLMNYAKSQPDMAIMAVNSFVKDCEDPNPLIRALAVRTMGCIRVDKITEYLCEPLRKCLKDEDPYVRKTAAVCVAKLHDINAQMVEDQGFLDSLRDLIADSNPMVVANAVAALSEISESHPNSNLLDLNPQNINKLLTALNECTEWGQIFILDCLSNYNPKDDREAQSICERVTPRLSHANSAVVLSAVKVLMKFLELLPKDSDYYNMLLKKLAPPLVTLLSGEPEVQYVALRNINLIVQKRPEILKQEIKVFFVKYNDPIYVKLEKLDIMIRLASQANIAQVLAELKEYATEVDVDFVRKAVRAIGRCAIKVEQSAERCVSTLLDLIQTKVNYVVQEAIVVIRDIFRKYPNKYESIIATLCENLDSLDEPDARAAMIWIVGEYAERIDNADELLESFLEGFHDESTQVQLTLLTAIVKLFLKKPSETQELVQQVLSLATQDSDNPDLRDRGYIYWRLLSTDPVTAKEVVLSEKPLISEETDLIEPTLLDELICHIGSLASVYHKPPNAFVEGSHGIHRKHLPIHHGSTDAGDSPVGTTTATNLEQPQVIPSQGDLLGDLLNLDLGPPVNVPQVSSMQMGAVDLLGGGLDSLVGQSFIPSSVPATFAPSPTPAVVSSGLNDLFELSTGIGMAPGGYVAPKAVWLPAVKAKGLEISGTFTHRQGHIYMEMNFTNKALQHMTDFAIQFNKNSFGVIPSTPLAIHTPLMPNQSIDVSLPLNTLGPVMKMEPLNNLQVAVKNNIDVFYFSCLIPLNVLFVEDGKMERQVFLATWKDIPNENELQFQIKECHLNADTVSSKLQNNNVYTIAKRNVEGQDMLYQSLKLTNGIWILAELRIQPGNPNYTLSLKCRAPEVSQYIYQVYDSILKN

[12] = yeast V-ATPase proton transport modulators, S. cerevisiae, pHLuorin, HTS validation (AID 504600; in the data active means response above about 15%;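 further: plate controls were DMSO for no effect and reference compound for full effect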); conditions: S. cerevisiae pHLuorin cytosolic pH, at 10 µM, stronger effect = higher value
[13] = system: anti-desmoglein-3 scFv antibody binding to human DSG3; experiment: inhibitors of anti-DSG3 scFv binding to DSG3, pilot screen, biochemical, validation compound set, bead-based, flow cytometry (AID 588368;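 active means binding below the plate cutoff, the plate median minus 3 SD, with a reading above zero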;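 further: signal is the median channel fluorescence of bead-bound GFP antibody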); conditions: Protein G beads, DSG3-Fc, scFv-GFP binding, at 10 µM, stronger effect = lower value
[14] = inhibitors of fungal efflux pumps CDR1, CDR2, MDR1, pilot screen, validation compound set, multiplex, phenotypic (AID 588506;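 active means efflux inhibition above 0.42, the validation set average plus 4 SD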;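 further: Nile Red retained in cells so higher fluorescence means more efflux inhibition; 0 = negative control wells and 1 = enniatin B 25 µM full block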); conditions: S. cerevisiae pump-expressing triplex, Nile Red efflux flow cytometry; at 10 µM; stronger effect = higher value; the pumps come from Candida albicans
[15] = molecular target: ATP-binding cassette sub-family B member 6 (Homo sapiens) (UniProt Q9NP58); experiment: ABCB6 transporter inhibitors, pilot screen, K562-ABCB6 cells, flow cytometry, validation set (AID 588550;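 active means inhibition above the screen-wide mean plus 3 SD, about 51%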;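 further: 0% = DMSO wells and 100% = benzethonium chloride 70 µM positive control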); conditions: K562-ABCB6 porphyrin accumulation, 1 h, at 10 µM, stronger effect = higher value
Sequence of ATP-binding cassette sub-family B member 6 (Homo sapiens) (Q9NP58 whole entry, looked up): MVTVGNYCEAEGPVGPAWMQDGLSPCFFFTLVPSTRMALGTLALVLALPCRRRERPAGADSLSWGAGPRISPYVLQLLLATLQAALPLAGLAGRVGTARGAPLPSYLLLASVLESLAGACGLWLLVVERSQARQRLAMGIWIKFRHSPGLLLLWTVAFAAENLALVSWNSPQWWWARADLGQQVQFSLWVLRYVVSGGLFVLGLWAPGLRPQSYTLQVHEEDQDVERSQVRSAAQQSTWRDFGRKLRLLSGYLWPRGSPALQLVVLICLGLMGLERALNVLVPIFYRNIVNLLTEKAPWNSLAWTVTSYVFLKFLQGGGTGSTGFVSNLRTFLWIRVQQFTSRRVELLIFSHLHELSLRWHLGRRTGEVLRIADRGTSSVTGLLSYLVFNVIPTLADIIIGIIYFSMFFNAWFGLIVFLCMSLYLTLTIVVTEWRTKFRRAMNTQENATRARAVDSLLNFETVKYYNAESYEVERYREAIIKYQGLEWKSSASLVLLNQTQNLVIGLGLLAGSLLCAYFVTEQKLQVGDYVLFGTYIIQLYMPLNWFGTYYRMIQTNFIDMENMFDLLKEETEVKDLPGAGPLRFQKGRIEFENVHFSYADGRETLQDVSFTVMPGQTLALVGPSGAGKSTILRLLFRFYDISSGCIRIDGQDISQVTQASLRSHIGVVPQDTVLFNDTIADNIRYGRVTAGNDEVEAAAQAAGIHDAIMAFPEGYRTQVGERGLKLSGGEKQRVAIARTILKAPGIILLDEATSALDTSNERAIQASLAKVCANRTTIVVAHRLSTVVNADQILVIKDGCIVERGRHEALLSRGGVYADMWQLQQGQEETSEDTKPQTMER

[16] = promoters of myeloid differentiation in arrested cells, primary screen, cell-based, GFP/MAC1 double positive, flow cytometry, validation set (AID 588685;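 active means differentiation response of at least 50%, scaled between solvent and reference control, from cells with both markers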;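 further: compound exposure lasts four days before antibody staining and flow analysis; 0% = DMSO wells and 100% = 5 µM fulvestrant positive control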); conditions: ER-HoxA9 marrow cells, stronger effect = higher value, normalized: vehicle 0, fulvestrant 100

CC1CCc2cc(F)cc3c(=O)c(C(=O)O)cn1c23 (configuration not stated)
inactive: percent of DMSO control GFP [1] 99% | GFP response vs DMSO [2] 111% | percent response of DMSO control [3] 95.4% | GFP response vs DMSO [4] 101% | GFP response, % of DMSO [5] 96.5% | vesicle binding response [6] 204% | inhibition [7] -37.8% | superoxide response (% of plate) [8] 101% | aptamer binding inhibition [9] 0% | response [10] -2.58% | inhibition [11] 10.9% | response [12] -2.27% | binding (% of control) [13] 94% | efflux inhibition (fraction of control) [14] -0.04 | inhibition [15] -15% | differentiation response [16] -6.6%
62.3%: double positive events [6]

CCN1C(=O)C(CC(=O)Nc2ccc(OC)cc2)N(CCc2ccc(F)cc2)C1=S (configuration not stated)
inactive: percent of DMSO control GFP [1] 96.9% | GFP response vs DMSO [2] 98.5% | percent response of DMSO control [3] 93.9% | GFP response vs DMSO [4] 124% | GFP response, % of DMSO [5] 96.2% | vesicle binding response [6] 292% | inhibition [7] -3.16% | superoxide response (% of plate) [8] 102% | aptamer binding inhibition [9] 2% | response [10] 5.66% | inhibition [11] 50.8% | response [12] -3.51% | binding (% of control) [13] 102% | efflux inhibition (fraction of control) [14] 0.19 | inhibition [15] 3% | differentiation response [16] 8.8%
60.7%: double positive events [6]

CC1(C)C(=O)OC(c2cccs2)C2(CCCCC2)C1=O (configuration not stated)
inactive: percent of DMSO control GFP [1] 99.2% | GFP response vs DMSO [2] 108% | percent response of DMSO control [3] 96.6% | GFP response vs DMSO [4] 105% | GFP response, % of DMSO [5] 97.5% | vesicle binding response [6] 228% | inhibition [7] -18.1% | superoxide response (% of plate) [8] 109% | aptamer binding inhibition [9] 0% | response [10] 3.42% | inhibition [11] 44.8% | response [12] -2.62% | binding (% of control) [13] 97.4% | efflux inhibition (fraction of control) [14] -0.01 | inhibition [15] 2%
61.1%: double positive events [6]
active: differentiation response [16] 53%

COc1ccc(C2c3c(n[nH]c3C)CC(C)(O)C2C(C)=O)cc1OC (configuration not stated)
inactive: percent of DMSO control GFP [1] 87.3% | GFP response vs DMSO [2] 129% | percent response of DMSO control [3] 97.9% | GFP response vs DMSO [4] 76.5% | GFP response, % of DMSO [5] 90.3% | vesicle binding response [6] 58.4% | inhibition [7] 10.3% | superoxide response (% of plate) [8] 106% | aptamer binding inhibition [9] 4% | response [10] -2.94% | inhibition [11] -0.31% | response [12] 0.84% | binding (% of control) [13] 103% | efflux inhibition (fraction of control) [14] -0.13 | inhibition [15] 7% | differentiation response [16] 13.1%
67.8%: double positive events [6]

Nc1ccn([C@@H]2O[C@H](CO)[C@@H](O)[C@@H]2O)c(=O)n1
64.5%: double positive events [6]
inactive: percent of DMSO control GFP [1] 101% | GFP response vs DMSO [2] 106% | percent response of DMSO control [3] 109% | GFP response vs DMSO [4] 114% | GFP response, % of DMSO [5] 111% | vesicle binding response [6] 201% | inhibition [7] 8.29% | superoxide response (% of plate) [8] 108% | aptamer binding inhibition [9] 0% | response [10] -9.36% | inhibition [11] 10.5% | response [12] -2.75% | binding (% of control) [13] 99.4% | efflux inhibition (fraction of control) [14] -0.08 | inhibition [15] -10% | differentiation response [16] -11.9%

O=c1c2ccccc2nc2n1CCCN2
active: vesicle binding response [6] 72.9%
50.4%: double positive events [6]
inactive: percent of DMSO control GFP [1] 103% | GFP response vs DMSO [2] 97.4% | percent response of DMSO control [3] 111% | GFP response vs DMSO [4] 98.2% | GFP response, % of DMSO [5] 103% | inhibition [7] -7.25% | superoxide response (% of plate) [8] 102% | aptamer binding inhibition [9] -1% | response [10] -10.8% | inhibition [11] -9.42% | response [12] -1.39% | binding (% of control) [13] 102% | efflux inhibition (fraction of control) [14] -0.1 | inhibition [15] 2% | differentiation response [16] -16.8%
